Source: PubChem BioAssay
CaV13 FRET inh: Disruptors of the CACNA1D IQ motif to Ca2+-dependent inactivation inhibitor domain association, primary screening, Förster resonance energy transfer in intact living … | HEK cells, CFP/YFP FRET ICDI-IQ, plate reader, 10 min; percent FRET-ratio fall versus neutral wells | inhibition, % at 12.3 µM | 340,000 compounds, 0.098% hits;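 active = mean replicate inhibition of at least 30% and at least 1% of replicates passing that level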;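 also: 0% = median of the neutral control wells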
PolyA inhibitor: yeast polyadenylation inhibition | S. cerevisiae SKY197-pL101 polyadenylation reporter, beta-gal luminescence; efflux-impaired pdr1/pdr3 knockout yeast; score 100 = 6 SD above DMSO | activity score, % at 12 µM | 300,000 compounds, 0.02% hits | AID 1875;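 active = lowest replicate activity score at least 50, where 100 means six control SD above control mean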;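 also: yeast exposed to compound for 9 h at 30 °C; higher score means more reporter readthrough which indicates perturbed polyadenylation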
PfM18AAP inh: blocks P. falciparum M18 aspartyl aminopeptidase; recombinant PfM18AAP, H-Glu-NHMec fluorogenic cleavage; inhibition, % at 7.35 µM; 290,000 compounds, 1.2% hits; AID 1822;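 active = inhibition above the campaign mean inhibition over all tested compounds plus 3 SD, cut at about 28% in these data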;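 also: 0% = plate median of test compound wells and 100% = 2 mM ZnCl2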
IDE act: IDE (human) activation, cell-based; HEK cells, FAbeta-B cleavage, fluorescence polarization; 0% vehicle, 100% cell-free pure enzyme wells; activation, % at 5.96 µM; 340,000 compounds, 0.073% hits; AID 493087;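 active = activation above the mean of all tested compounds plus 3 SD, set per screening campaign, cut at about 17% in these data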
Target sequence (P14735 whole entry, looked up): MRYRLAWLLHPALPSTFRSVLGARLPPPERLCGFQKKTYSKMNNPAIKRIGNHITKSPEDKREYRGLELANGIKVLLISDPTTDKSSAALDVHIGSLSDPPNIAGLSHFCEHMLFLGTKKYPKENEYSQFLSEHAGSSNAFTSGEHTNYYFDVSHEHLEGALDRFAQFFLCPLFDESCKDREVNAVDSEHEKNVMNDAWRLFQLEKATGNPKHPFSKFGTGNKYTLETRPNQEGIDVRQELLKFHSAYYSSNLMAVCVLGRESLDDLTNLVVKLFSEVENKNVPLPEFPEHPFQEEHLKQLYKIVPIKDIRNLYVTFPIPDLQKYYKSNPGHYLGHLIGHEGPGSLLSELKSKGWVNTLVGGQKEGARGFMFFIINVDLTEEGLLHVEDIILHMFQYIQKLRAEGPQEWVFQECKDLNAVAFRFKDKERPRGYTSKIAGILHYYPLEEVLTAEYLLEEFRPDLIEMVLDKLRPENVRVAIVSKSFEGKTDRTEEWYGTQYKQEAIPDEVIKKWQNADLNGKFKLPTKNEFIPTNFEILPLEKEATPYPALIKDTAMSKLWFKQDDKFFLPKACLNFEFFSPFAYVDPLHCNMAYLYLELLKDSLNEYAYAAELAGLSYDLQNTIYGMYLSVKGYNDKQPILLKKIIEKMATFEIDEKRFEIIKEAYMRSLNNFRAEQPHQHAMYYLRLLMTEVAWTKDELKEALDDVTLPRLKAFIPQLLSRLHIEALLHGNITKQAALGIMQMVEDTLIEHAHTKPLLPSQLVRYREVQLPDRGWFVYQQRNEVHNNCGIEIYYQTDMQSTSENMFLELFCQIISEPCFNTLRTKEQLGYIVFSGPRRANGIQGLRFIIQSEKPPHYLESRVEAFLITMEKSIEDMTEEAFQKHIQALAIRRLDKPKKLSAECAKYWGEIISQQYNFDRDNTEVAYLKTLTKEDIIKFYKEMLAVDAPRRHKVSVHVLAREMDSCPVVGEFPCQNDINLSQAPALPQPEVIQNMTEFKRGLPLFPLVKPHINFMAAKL
IDE inh: inhibits human insulin-degrading enzyme in HEK cells. P14735. FAbetaB cleavage, fluorescence polarization. inhibition, % at 5.59 µM. 320,000 compounds, 0.41% hits. AID 434962;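 active = percent inhibition above the average of all tested compounds plus 3 SD, set per screening campaign, cut at about 16% in these data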;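 also: IDE supplied by intact live HEK cells; FP after avidin binding of uncleaved biotin substrate so inhibition keeps polarization high; 0% = DMSO wells and 100% = 60 µM reference IDE inhibitor Ii1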
ALR H2O2 inh: human ALR oxidase inhibition via reduced H2O2. P55789. purified ALR, DTT oxidation, H2O2 HRP-luminol luminescence. inhibition, % (concentration not given with the values). 290,000 compounds, 3.8% hits. AID 485317;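 active = mean replicate inhibition above about 79%, with every replicate also reaching it, limit read from the data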
An asterisk follows results filed as active; u = inconclusive; x = not tested or not shown. Rows were chosen to be rich in hits. Some 4.1% of all compounds tested hit in one or more screens of this group.

SMILES	CaV13 FRET inh	PolyA inhibitor	PfM18AAP inh	IDE act	IDE inh	ALR H2O2 inh
CCOc1ccc(/C=C(\C#N)C(=O)NCC2CCCO2)cc1OCC (centres undefined)	-5	-3	2	-5	8	-2
Nc1nc(/C=C/c2ccc(F)cc2)nc(-c2ccccc2O)n1	-2	3	-11	7	-4	-21
CCC(C)n1ncn(-c2ccc(N3CCN(c4ccc(OCC5COC(Cn6cncn6)(c6ccc(Cl)cc6Cl)O5)cc4)CC3)cc2)c1=O (centres undefined)	-4	-6	-4	1	0	-9
COc1ccc(OC)c(-c2csc(NC(=O)CSCc3c(C)noc3C)n2)c1	-6	-2	x	4	3	98*
CN(C(=O)COc1cccc(C#N)c1)C1CCS(=O)(=O)C1 (centres undefined)	-6	x	x	1	3	-1
Cc1cc(C)c2c(-n3cccc3)c(C(=O)NNS(=O)(=O)c3ccc(Br)cc3)sc2n1	-4	-11	8	6	4	88*
Cc1ccc(C(=O)c2coc3cc([N+](=O)[O-])c(O)c([N+](=O)[O-])c23)cc1	-3	-19	33*	2	2	-20
CCCCNC(=S)NNC(=O)c1c(Cl)c(C)nn1C	x	6	-1	-1	-1	67
CC(C)CN(CC(C)C)c1nnc(N)s1	-4	14	3	6	0	99*
CCN(CC)c1ccc(CNc2nc3ccccc3n2CCN2CCCCC2)cc1	-5	1	4	1	2	99*
CN(C)c1ccc(C=NNC(=O)c2cccnc2)cc1	-7	x	x	-4	x	x
Cc1cc(NC(=O)CSc2nnc(-c3ccncc3)n2-c2ccccc2)no1	-13	3	-7	0	14	-4
Cc1cc(C)c2c(CN(Cc3ccccc3)Cc3ccccc3)cc(=O)oc2c1	-3	x	x	x	x	x
CCN(CC)C(=O)CSc1nc2ccc(NC(=O)CSc3nccn3C)cc2s1	-5	-6	6	-4	7	99*
Cc1ccc(S(=O)(=O)N2CCCC(C(=O)NCc3ccccc3F)C2)cc1 (centres undefined)	-5	-6	-1	-5	3	4
Cc1nc2sccn2c(=O)c1S(=O)(=O)N1CCN(c2ccc(F)cc2)CC1	-7	-6	0	4	4	95*
COc1ccc(NC(=O)CSc2nc3ccccc3c(=O)n2CCCN2CCCCC2)c(OC)c1	-4	1	-6	-4	-1	-17
COc1ccc(-n2c(N)cc(=O)nc2SCC(=O)N2CCN(c3ccccc3)CC2)cc1	-11	-4	7	-4	2	99*
CCOC(=O)C1=C(C)NC(=S)NC1c1ccc(OCC(=O)N2CCCCCC2)cc1 (centres undefined)	-3	19	-6	1	9	x
C(=N\Nc1ccccn1)/c1ccc2c(c1)OCCO2	-5	17	1	6	4	98*
CCOc1ccc2[nH]c3c(NCC(C)C)ncnc3c2c1	x	-3	-11	-4	3	u
Cc1ccccc1OCC(=O)OC(C)C(=O)NC1CCCC1 (centres undefined)	-3	x	x	1	-1	-6
COc1ccc(C2=NN3C(=O)c4c(ccc(OC)c4OC)C3C2)cc1 (centres undefined)	-4	-6	-5	0	1	10
CCn1c(=O)n(CC)c2cc(N3CCCC3)c(NC(=O)c3ccccc3)cc21	-6	18	14	-1	2	97*
CC(C)CCc1c(O)nc(SCC(=O)N2CCCCCC2)[nH]c1=O	-3	-10	4	1	-1	87*
SMILES	CaV13 FRET inh	PolyA inhibitor	PfM18AAP inh	IDE act	IDE inh	ALR H2O2 inh
O=C(Cc1ccccc1)NNC(=S)Nc1ccccc1	11	-7	19	x	1	30
CC(C)N(Cc1nccn1C)C(=O)c1cc(COc2ccc(-n3cncn3)cc2)on1	-3	9	1	-1	6	x
CCOc1ccc(CO/N=C/c2c(C)[nH]c(=O)[nH]c2=O)cc1	-4	2	0	-1	2	-3
Nc1cc2c([N+](=O)[O-])cccc2o1	x	-17	9	-3	-6	85*
NNC(=O)/C=C/c1ccc(Cl)cc1Cl	6	-16	-3	2	-3	98*
Cc1cccc(NC(=O)CSc2nc3[nH]c(=O)cc(O)c3s2)c1	-6	x	x	-1	-2	99*
Cn1ncc2c(Nc3ccc(Cl)c(Cl)c3)ncnc21	-7	u	2	-15	2	x
N#Cc1ccccc1CN1C(=O)S/C(=C/c2cccn2-c2ccc(C(=O)O)cc2)C1=O	-7	18	-6	3	3	98*
O=C(Nn1cnnc1)c1ccc([N+](=O)[O-])cc1Cl	-5	10	x	4	2	7
CCOC(=O)C1=C[C@@H](C(C)(C)C)N(S(=O)(=O)c2ccc([N+](=O)[O-])cc2)[C@H]1c1cccc(Cl)c1	-4	x	x	x	x	x
COc1cc(C2C(C(C)=O)=C(O)C(=O)N2CCN2CCOCC2)ccc1O (centres undefined)	x	10	-3	3	3	12
COc1ccc(-n2c(CNC(=O)c3ccc(S(=O)(=O)N4CCCC4)cc3)n[nH]c2=S)cc1	-8	7	18	3	-2	91*
CCO[C@@H]1OC(C(=O)NCc2ccccc2)=C[C@H](c2cn(C(C)=O)c3ccccc23)[C@H]1CCCO	-12	-14	-13	7	0	-6
Cc1[nH]c(=O)[nH]c1C(=O)CCCCC(=O)O	-5	-4	3	39*	-17	18
CCc1nnnn1-c1ccc([N+](=O)[O-])cc1C	-6	31	2	4	4	-13
Cc1[nH]c2ccccc2c1N=Nc1c(C)n(C)n(-c2ccccc2)c1=O	-3	27	6	-3	2	99*
COC(=O)C1CCN(S(=O)(=O)c2ccc(OC)cc2)CC1	-4	-1	-15	4	4	-2
Cc1cc2nc(-c3cccnc3SCC(=O)NC(C)C)[nH]c2cc1C	-3	1	-5	6	-8	-16
COC(=O)C1=CN(Cc2ccc(OC)c(OC)c2)C=C(C(=O)OC)C1c1cccc(F)c1	79*	13	5	1	-2	1
Cc1cc(OC2CCCCC2)nc(-c2ccccc2O)n1	-6	2	4	-3	6	99*
CCOC(=O)/C(C#N)=C/c1cc2ccc(C)cc2nc1Cl	-4	8	-4	3	0	96*
COc1ccc(S(=O)(=O)Nc2ccc(S(=O)(=O)N3CCCC3)cc2)cc1	x	15	-2	-1	-2	-2
